Source: publication PMC7862700, “An all-to-all approach to the identification of sequence-specific readers for epigenetic DNA modifications on cytosine”

Legend:
Experiment in all cases: DAPPL (digital affinity profiling via proximity ligation, sequencing); 10 mM Tris-HCl pH 7.5, 50 mM NaCl, 1 mM DTT, 4% glycerol, room temperature, 30 min; GST-TFs on glutathione beads, 16-mer random dsDNA library, 0.1% formaldehyde crosslink after washing; high values mean tight binding
[1] = molecular target: T1, FLI1 (Homo sapiens, UniProt Q01543 1-452); conditions: protein: recombinant; tags: N-terminal GST; dsDNA, one strand shown
T1 sequence: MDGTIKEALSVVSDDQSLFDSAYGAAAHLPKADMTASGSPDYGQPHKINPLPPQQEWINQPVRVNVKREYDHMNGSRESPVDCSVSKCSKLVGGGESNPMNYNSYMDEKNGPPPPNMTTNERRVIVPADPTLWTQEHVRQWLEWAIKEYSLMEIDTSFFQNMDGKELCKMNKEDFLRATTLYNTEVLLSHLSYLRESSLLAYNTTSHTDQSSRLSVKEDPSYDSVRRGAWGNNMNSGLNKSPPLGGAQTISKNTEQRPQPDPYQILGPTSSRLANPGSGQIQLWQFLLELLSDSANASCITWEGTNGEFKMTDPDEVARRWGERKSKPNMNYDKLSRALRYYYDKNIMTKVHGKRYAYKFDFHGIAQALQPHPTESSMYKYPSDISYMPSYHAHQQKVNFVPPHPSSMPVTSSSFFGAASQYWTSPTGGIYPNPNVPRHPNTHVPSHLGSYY
How it was run: (§1)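 In yeast, human transcription factors were expressed with a GST fusion, then pulled down on glutathione beads and given DNA barcodes. Pooled with a tag-only sample, they were exposed to 200 nmole of a 16-mer random double-stranded DNA library (Tris/NaCl/DTT/glycerol buffer, room temperature, 30 min), washed, crosslinked with 0.1% formaldehyde, proximity-ligated using BsaI/T4 ligase for 1 h at 37 °C, PCR-amplified and read on an Illumina NextSeq500. Each hexamer's frequency of reads for a factor, divided by the matching frequency for the tag-only sample, gives the binding signal.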

[2] = molecular target: T2, ELK1 (Homo sapiens, UniProt P19419 1-428); conditions: protein: recombinant; tags: N-terminal GST; dsDNA, one strand shown
T2 sequence: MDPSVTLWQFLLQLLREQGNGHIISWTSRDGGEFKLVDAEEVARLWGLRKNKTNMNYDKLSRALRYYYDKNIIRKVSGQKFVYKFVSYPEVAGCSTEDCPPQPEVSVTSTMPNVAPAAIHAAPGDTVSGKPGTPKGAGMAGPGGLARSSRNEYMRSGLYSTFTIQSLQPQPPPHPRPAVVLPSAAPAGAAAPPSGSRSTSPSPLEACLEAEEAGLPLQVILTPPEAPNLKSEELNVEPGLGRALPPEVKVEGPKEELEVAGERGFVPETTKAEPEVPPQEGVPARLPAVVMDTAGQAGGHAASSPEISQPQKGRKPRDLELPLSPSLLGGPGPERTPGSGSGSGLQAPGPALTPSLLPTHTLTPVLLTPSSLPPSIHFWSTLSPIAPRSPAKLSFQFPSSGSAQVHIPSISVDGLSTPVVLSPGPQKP
How it was run: as §1

[3] = molecular target: T3, GABPA (Homo sapiens, UniProt Q06546 1-454); conditions: protein: recombinant; tags: N-terminal GST; dsDNA, one strand shown
T3 sequence: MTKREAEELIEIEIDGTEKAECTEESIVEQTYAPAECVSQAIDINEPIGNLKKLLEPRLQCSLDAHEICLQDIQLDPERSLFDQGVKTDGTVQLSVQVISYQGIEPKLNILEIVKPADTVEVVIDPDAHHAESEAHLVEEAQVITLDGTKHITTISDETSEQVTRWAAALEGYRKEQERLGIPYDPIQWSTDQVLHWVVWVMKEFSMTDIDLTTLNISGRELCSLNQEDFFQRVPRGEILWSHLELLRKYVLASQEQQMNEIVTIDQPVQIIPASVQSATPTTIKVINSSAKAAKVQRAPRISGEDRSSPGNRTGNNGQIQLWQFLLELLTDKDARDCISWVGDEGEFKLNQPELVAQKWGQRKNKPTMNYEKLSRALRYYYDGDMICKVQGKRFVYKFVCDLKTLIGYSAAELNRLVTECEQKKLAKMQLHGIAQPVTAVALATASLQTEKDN
How it was run: as §1

[4] = molecular target: T4, ERG (Homo sapiens, UniProt P11308 1-479); conditions: protein: recombinant; tags: N-terminal GST; dsDNA, one strand shown
T4 sequence: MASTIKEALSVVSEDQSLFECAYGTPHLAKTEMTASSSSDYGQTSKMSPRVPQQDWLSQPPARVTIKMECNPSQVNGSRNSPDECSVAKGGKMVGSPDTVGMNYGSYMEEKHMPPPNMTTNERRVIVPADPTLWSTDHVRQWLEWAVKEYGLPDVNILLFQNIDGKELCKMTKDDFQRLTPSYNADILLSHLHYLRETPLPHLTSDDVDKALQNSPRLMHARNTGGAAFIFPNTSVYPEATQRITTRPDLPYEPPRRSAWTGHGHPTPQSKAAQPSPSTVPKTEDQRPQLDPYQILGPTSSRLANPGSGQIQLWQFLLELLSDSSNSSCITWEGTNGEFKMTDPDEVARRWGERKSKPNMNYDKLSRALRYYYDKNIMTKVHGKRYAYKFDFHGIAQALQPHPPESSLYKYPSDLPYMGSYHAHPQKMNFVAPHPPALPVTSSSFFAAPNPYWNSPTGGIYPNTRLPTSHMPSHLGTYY
How it was run: as §1

[5] = molecular target: ELF1 (Homo sapiens, UniProt P32519 1-619); conditions: protein: recombinant; tags: N-terminal GST; dsDNA, one strand shown
Sequence of ELF1 (P32519 whole entry): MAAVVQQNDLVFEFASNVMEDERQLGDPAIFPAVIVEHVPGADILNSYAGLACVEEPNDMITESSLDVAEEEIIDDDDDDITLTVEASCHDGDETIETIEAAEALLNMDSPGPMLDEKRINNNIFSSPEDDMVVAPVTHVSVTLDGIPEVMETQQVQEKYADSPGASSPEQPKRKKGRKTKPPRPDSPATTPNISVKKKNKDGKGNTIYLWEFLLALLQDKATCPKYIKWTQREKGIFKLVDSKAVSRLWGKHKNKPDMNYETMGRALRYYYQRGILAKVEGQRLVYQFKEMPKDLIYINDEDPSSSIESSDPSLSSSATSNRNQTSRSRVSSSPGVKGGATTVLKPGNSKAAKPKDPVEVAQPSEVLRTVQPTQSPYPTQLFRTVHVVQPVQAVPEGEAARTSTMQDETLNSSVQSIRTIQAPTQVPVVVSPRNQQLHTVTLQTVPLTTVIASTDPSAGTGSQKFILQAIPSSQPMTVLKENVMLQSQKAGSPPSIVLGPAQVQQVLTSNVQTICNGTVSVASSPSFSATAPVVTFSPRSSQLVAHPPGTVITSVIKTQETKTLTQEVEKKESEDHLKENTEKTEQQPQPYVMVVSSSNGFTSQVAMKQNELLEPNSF
How it was run: as §1

[6] = molecular target: T5, EHF (Homo sapiens, UniProt Q9NZC4 1-300); conditions: protein: recombinant; tags: N-terminal GST; dsDNA, one strand shown
T5 sequence: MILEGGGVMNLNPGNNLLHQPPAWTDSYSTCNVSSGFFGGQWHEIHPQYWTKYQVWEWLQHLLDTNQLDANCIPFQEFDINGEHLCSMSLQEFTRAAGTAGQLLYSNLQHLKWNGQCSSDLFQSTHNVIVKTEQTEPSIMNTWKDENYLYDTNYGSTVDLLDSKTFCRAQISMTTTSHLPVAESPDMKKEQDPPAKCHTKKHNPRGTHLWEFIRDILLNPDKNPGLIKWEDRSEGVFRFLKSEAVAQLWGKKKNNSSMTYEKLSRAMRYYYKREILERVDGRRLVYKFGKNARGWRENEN
How it was run: as §1

[7] = molecular target: SPI1 (Homo sapiens, UniProt P17947 1-270); conditions: protein: recombinant; tags: N-terminal GST; dsDNA, one strand shown
How it was run: as §1

[8] = molecular target: SPIB (Homo sapiens, UniProt Q01892 1-262); conditions: protein: recombinant; tags: N-terminal GST; dsDNA, one strand shown
Sequence of SPIB (Q01892 whole entry): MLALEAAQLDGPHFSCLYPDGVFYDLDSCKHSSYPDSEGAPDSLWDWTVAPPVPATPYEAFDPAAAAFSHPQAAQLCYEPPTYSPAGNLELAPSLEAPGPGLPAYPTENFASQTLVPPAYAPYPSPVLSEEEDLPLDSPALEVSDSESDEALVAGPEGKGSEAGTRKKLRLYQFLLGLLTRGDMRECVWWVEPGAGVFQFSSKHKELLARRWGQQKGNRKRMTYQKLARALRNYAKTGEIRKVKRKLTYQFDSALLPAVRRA
How it was run: as §1

[9] = molecular target: T6, ELK3 (Homo sapiens, UniProt P41970 1-407); conditions: protein: recombinant; tags: N-terminal GST; dsDNA, one strand shown
T6 sequence: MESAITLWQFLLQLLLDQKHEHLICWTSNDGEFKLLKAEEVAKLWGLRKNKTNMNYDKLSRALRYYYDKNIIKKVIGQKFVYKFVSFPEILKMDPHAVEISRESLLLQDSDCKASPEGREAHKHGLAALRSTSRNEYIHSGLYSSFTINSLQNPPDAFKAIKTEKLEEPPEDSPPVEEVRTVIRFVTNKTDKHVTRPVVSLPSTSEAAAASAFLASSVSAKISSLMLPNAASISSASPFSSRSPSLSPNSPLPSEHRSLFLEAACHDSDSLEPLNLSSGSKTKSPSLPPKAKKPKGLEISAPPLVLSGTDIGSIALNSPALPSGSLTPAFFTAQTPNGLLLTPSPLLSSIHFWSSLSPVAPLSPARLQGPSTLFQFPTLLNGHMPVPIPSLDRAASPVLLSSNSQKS
How it was run: as §1

[10] = molecular target: T7, FEV (Homo sapiens, UniProt Q99581 1-238); conditions: protein: recombinant; tags: N-terminal GST; dsDNA, one strand shown
T7 sequence: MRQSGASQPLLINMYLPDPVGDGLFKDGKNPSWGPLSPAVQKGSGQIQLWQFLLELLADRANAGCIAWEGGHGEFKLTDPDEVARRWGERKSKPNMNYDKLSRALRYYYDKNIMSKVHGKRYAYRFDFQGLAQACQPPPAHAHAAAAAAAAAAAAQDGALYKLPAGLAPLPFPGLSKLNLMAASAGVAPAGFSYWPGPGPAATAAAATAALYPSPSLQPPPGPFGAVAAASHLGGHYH
How it was run: as §1

[11] = molecular target: ETV5 (Homo sapiens, UniProt P41161 1-510); conditions: protein: recombinant; tags: N-terminal GST; dsDNA, one strand shown
Sequence of ETV5 (P41161 whole entry): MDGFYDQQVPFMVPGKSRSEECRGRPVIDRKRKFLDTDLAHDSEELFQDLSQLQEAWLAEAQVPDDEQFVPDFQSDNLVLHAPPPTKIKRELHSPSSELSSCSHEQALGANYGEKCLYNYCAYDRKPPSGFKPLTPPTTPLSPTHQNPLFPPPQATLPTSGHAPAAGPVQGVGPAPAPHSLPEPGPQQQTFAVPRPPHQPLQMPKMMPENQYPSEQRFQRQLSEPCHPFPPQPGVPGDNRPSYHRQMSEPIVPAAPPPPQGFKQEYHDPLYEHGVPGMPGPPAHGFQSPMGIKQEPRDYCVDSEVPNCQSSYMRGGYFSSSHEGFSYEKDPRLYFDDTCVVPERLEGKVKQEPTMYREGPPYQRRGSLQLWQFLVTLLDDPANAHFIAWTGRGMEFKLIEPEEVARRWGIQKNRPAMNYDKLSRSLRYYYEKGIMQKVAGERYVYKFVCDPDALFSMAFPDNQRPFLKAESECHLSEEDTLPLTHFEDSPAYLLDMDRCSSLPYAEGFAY
How it was run: as §1

[12] = molecular target: HSF1 (Homo sapiens, UniProt Q00613 1-529); conditions: protein: recombinant; tags: N-terminal GST; chain copies: 3; dsDNA, one strand shown
Sequence of HSF1 (Q00613 whole entry): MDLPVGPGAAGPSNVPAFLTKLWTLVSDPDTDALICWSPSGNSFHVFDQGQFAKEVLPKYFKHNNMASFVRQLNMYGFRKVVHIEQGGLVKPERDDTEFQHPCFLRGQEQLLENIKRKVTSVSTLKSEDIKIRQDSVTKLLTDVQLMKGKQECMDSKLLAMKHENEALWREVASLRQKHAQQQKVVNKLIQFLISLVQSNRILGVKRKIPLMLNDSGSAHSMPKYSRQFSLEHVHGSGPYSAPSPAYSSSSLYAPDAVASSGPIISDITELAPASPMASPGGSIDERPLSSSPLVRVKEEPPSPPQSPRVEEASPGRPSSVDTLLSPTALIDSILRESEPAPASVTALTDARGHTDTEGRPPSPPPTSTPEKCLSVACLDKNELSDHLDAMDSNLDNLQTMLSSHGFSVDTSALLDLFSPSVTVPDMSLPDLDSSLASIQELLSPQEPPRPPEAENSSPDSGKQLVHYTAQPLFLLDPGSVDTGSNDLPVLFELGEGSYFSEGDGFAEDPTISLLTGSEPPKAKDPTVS
How it was run: as §1

[13] = molecular target: T8, SPIC (Homo sapiens, UniProt Q8N5J4 1-248); conditions: protein: recombinant; tags: N-terminal GST; dsDNA, one strand shown
T8 sequence: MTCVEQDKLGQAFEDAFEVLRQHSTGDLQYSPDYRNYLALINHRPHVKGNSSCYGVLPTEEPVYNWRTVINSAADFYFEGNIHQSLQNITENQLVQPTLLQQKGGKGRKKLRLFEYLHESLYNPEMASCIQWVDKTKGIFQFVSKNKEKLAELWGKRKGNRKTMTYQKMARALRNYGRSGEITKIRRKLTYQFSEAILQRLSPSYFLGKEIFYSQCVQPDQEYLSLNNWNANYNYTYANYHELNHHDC
How it was run: as §1

[14] = molecular target: ELF4 (Homo sapiens, UniProt Q99607 1-663); conditions: protein: recombinant; tags: N-terminal GST; dsDNA, one strand shown
Sequence of ELF4 (Q99607 whole entry): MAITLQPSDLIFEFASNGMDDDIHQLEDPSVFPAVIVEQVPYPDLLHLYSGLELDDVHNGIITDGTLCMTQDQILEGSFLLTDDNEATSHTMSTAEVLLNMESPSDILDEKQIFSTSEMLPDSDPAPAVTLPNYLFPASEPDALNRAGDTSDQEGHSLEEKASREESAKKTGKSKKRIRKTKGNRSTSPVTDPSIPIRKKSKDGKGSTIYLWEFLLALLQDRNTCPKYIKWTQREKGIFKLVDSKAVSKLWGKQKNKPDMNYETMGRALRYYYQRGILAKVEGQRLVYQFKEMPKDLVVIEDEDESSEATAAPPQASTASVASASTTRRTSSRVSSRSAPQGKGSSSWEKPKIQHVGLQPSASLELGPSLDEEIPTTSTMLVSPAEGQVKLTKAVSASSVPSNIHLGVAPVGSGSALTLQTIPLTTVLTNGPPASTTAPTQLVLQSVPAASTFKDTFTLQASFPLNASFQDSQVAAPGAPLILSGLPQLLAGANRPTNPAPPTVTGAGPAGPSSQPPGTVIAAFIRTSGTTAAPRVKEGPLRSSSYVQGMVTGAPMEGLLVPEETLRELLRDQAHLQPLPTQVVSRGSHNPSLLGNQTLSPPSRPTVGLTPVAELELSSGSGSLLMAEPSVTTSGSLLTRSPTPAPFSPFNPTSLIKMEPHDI
How it was run: as §1

[15] = molecular target: T9, ELK4 (Homo sapiens, UniProt P28324-2 1-405); conditions: protein: recombinant; tags: N-terminal GST; dsDNA, one strand shown
T9 sequence: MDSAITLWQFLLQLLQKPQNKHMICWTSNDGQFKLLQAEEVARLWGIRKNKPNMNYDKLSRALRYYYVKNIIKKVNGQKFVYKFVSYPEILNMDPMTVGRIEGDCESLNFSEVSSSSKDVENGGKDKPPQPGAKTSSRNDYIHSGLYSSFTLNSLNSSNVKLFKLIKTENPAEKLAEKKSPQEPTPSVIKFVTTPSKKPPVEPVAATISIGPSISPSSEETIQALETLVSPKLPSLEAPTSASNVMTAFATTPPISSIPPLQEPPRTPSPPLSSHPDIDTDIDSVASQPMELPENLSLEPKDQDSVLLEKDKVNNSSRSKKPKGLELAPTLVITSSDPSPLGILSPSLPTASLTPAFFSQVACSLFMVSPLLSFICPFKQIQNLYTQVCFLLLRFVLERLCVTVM
How it was run: as §1

[16] = molecular target: T10, ETV2 (Homo sapiens, UniProt O00321 1-342); conditions: protein: recombinant; tags: N-terminal GST; dsDNA, one strand shown
T10 sequence: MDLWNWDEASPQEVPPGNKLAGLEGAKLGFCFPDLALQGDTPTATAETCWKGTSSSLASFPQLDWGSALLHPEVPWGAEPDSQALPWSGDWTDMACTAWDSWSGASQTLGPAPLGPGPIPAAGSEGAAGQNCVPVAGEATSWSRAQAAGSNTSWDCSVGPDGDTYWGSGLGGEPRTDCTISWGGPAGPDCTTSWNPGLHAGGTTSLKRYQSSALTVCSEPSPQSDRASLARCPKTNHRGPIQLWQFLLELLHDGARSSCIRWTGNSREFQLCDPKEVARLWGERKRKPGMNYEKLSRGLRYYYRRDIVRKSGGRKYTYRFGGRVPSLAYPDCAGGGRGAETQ
How it was run: as §1

[17] = molecular target: T11, ELF3 (Homo sapiens, UniProt P78545 1-371); conditions: protein: recombinant; tags: N-terminal GST; dsDNA, one strand shown
T11 sequence: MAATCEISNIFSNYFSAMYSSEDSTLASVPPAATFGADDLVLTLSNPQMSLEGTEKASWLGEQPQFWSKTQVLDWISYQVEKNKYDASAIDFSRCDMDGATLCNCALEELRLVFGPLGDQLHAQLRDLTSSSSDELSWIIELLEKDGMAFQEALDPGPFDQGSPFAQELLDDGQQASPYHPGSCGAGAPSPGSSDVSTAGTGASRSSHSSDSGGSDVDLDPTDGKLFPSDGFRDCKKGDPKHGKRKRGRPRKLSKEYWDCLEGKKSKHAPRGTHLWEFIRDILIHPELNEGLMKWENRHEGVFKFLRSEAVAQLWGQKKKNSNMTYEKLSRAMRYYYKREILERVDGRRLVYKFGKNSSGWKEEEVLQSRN
How it was run: as §1

[18] = molecular target: CRX (Homo sapiens, UniProt O43186 1-299); conditions: protein: recombinant; tags: N-terminal GST; dsDNA, one strand shown
Sequence of CRX (O43186 whole entry): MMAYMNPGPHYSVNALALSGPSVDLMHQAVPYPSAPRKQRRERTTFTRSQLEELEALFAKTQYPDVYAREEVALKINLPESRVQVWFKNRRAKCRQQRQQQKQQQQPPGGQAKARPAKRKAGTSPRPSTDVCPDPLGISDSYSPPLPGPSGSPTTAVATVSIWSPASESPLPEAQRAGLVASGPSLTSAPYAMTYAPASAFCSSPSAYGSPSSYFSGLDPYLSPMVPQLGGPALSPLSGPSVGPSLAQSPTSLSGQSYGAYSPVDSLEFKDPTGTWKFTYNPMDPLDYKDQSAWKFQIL
How it was run: as §1

[19] = molecular target: ETV1 (Homo sapiens, UniProt P50549 1-477); conditions: protein: recombinant; tags: N-terminal GST; dsDNA, one strand shown
Sequence of ETV1 (P50549 whole entry): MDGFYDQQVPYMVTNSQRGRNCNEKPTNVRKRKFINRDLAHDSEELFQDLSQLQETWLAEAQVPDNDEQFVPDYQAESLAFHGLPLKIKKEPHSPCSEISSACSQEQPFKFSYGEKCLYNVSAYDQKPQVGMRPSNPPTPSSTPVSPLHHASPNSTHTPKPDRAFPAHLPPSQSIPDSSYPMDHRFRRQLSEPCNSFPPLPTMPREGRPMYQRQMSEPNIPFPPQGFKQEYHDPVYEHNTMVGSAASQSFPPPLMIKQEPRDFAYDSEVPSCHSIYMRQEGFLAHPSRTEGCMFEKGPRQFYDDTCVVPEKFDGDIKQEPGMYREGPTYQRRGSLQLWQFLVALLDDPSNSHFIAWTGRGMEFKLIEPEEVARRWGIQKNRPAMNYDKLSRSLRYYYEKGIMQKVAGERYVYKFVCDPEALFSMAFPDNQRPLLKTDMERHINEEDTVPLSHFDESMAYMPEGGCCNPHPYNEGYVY
How it was run: as §1

Sequence: CTAATC
- binding signal [1]: 1.32 fold enrichment (6-mer frequency, TF over GST control)
- binding signal [2]: 1.39 fold enrichment (6-mer frequency, TF over GST control)
- binding signal [3]: 1.34 fold enrichment (6-mer frequency, TF over GST control)
- binding signal [4]: 1.32 fold enrichment (6-mer frequency, TF over GST control)
- binding signal [5]: 1.32 fold enrichment (6-mer frequency, TF over GST control)
- binding signal [6]: 1.35 fold enrichment (6-mer frequency, TF over GST control)
- binding signal [7]: 1.26 fold enrichment (6-mer frequency, TF over GST control)
- binding signal [8]: 1.45 fold enrichment (6-mer frequency, TF over GST control)
- binding signal [9]: 1.44 fold enrichment (6-mer frequency, TF over GST control)
- binding signal [10]: 1.33 fold enrichment (6-mer frequency, TF over GST control)
- binding signal [11]: 1.32 fold enrichment (6-mer frequency, TF over GST control)
- binding signal [12]: 3.22 fold enrichment (6-mer frequency, TF over GST control)
- binding signal [13]: 1.41 fold enrichment (6-mer frequency, TF over GST control)
- binding signal [14]: 1.42 fold enrichment (6-mer frequency, TF over GST control)
- binding signal [15]: 1.35 fold enrichment (6-mer frequency, TF over GST control)
- binding signal [16]: 1.41 fold enrichment (6-mer frequency, TF over GST control)
- binding signal [17]: 1.56 fold enrichment (6-mer frequency, TF over GST control)
- binding signal [18]: 5.33 fold enrichment (6-mer frequency, TF over GST control)
- binding signal [19]: 1.49 fold enrichment (6-mer frequency, TF over GST control)
